# PAX8 reporter – lowers PAX8-driven luciferase in RMG-I cells; RMG-I TPO-luciferase reporter, SteadyGlo, 24 h; inhibition, % at 12.6 µM; actives 1.2% (n = 360,000); AID 652154;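 active = mean replicate inhibition at least 60% with every replicate also reaching 60%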;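 also: luciferase light reporting Pax8 driven TPO promoter activity; plate controls were median of neutral control wells for no effect and mitoxantrone controls for full effect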
# EWS-Fli block – blocks EWS/Fli oncoprotein-driven transcription. A673 NR0B1-luciferase reporter, viability-normalised. inhibition, % at 12.6 µM. actives 0.67% (n = 350,000). AID 651661;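 active = mean inhibition of at least 50% after viability correction, with every replicate also passing that limit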;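 also: firefly luciferase signal divided by Alamar Blue viability fluorescence both relative to DMSO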
# LGR2 antag – blocks bursicon-induced cAMP signaling via Drosophila LGR2 | HEK293 LGR2, CRE-luciferase, bursicon-stimulated, 4 h | inhibition, % at 9.99 µM | actives 0.35% (n = 380,000) | AID 720647;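 active = drop in luminescence signal, shown as inhibition above about 50% in the replicate tests, limit read from the data, passing the limit was not always enough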;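 also: agonist challenge used bursicon conditioned medium at about half maximal strength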
# Active calls of the source: *; · = no result shown. An excerpt weighted towards active compounds, which were near 2.2% of everything screened.
SMILES,PAX8 reporter,EWS-Fli block,LGR2 antag
C[C@@H]1CN([C@H](C)CO)C(=O)c2cc(NC(=O)Nc3ccc(F)cc3)ccc2O[C@@H](C)CCCCO[C@H]1CN(C)C(=O)Nc1ccc(C(F)(F)F)cc1,87*,-1,12
CC(C)NC(=O)N(C)C[C@@H]1Oc2ncc(C#CC3CCCCC3)cc2C(=O)N([C@H](C)CO)C[C@@H]1C,·,5,11
C[C@@H]1CN([C@@H](C)CO)C(=O)c2cc(NC(=O)Nc3ccc(F)cc3)ccc2O[C@@H](C)CCCCO[C@@H]1CN(C)C(=O)C1CCCCC1,13,3,-3
COc1ccc2c3c(n(C)c2c1)[C@@H](CO)N(C(=O)NC1CCCC1)CC31CCN(C)CC1,0,-5,-2
C[C@@H]1CCCCO[C@H](CN(C)C(=O)C2CCCCC2)[C@@H](C)CN([C@@H](C)CO)C(=O)c2cc(NC(=O)Nc3ccc(F)cc3)ccc2O1,104*,14,0
C[C@H](CO)N1C[C@H](C)[C@H](CN(C)C(=O)Nc2ccc(F)cc2)OCCCC[C@H](C)Oc2ccc(NC(=O)Nc3ccc(F)cc3)cc2C1=O,19,-7,53*
C[C@@H]1CCCCO[C@H](CN(C)S(=O)(=O)c2cccs2)[C@H](C)CN([C@@H](C)CO)C(=O)c2cc(NC(=O)CCC(F)(F)F)ccc2O1,110*,2,-7
C[C@H]1CCCCO[C@H](CN(C)C(=O)Nc2ccc(C(F)(F)F)cc2)[C@@H](C)CN([C@@H](C)CO)C(=O)c2cc(NC(=O)Nc3ccc(F)cc3)ccc2O1,84*,-11,19
CCCC(=O)N1CC2(CN(C(=O)CC3CC3)C2)c2c(n(C)c3cc(OC)ccc23)[C@H]1CO,-4,0,-5
C[C@@H]1CN([C@H](C)CO)C(=O)c2cc(NC(=O)Nc3ccc(C(F)(F)F)cc3)ccc2O[C@@H](C)CCCCO[C@H]1CN(C)S(C)(=O)=O,73*,2,-8
COCCNC(=O)C[C@@H]1CC[C@@H]2[C@@H](COc3ccc(NC(C)=O)cc3C(=O)N2C)O1,5,-4,4
C[C@@H]1CCCCO[C@@H](CN(C)C(=O)Nc2ccc(F)cc2)[C@H](C)CN([C@@H](C)CO)C(=O)c2cc(NC(=O)Nc3ccc(C(F)(F)F)cc3)ccc2O1,78*,2,5
O=C(C1CCCCC1)N1CC(=O)N2[C@H](CO)[C@@H](c3ccc(-c4cccnc4)cc3)[C@@H]2C1,·,·,9
C[C@@H]1CCCCO[C@@H](CN(C)C(=O)Nc2ccc(C(F)(F)F)cc2)[C@@H](C)CN([C@H](C)CO)C(=O)c2cc(NC(=O)Nc3ccc(F)cc3)ccc2O1,·,6,16
C[C@@H]1CCCCO[C@H](CN(C)C(=O)Nc2ccc(C(F)(F)F)cc2)[C@@H](C)CN([C@@H](C)CO)C(=O)c2cc(NC(=O)Nc3ccc(C(F)(F)F)cc3)ccc2O1,89*,-4,-2
C[C@@H]1CN([C@@H](C)CO)C(=O)c2cc(NC(=O)c3ccccc3)ccc2O[C@@H](C)CCCCO[C@@H]1CN(C)S(=O)(=O)c1cccs1,-12,2,24
C[C@@H]1CCCCO[C@H](CN(C)C(=O)Nc2ccc(C(F)(F)F)cc2)[C@H](C)CN([C@@H](C)CO)C(=O)c2cc(NC(=O)Nc3ccc(C(F)(F)F)cc3)ccc2O1,-1,-14,11
C[C@@H]1CCCCO[C@@H](CN(C)S(=O)(=O)c2cccs2)[C@@H](C)CN([C@@H](C)CO)C(=O)c2cc(NC(=O)NC3CCCCC3)ccc2O1,19,8,1
C[C@@H]1CCCCO[C@@H](CN(C)C)[C@H](C)CN([C@H](C)CO)C(=O)c2cc(NC(=O)Nc3ccc(C(F)(F)F)cc3)ccc2O1,63*,6,·
C[C@H]1CCCCO[C@H](CN(C)C(=O)Nc2ccc(F)cc2)[C@@H](C)CN([C@@H](C)CO)C(=O)c2cc(NC(=O)Nc3ccc(C(F)(F)F)cc3)ccc2O1,84*,4,16
CO[C@@H]1CN(C)C(=O)c2ccc(NC(=O)c3nc4ccccc4s3)cc2OC[C@H](C)NC[C@H]1C,·,-13,-17
C[C@@H]1CCCCO[C@@H](CN(C)C(=O)Nc2ccc(F)cc2)[C@@H](C)CN([C@@H](C)CO)C(=O)c2cc(NC(=O)Nc3ccc(F)cc3)ccc2O1,4,0,19
C[C@H](CO)N1C[C@H](C)[C@H](CN(C)S(=O)(=O)c2cccs2)OCCCC[C@H](C)Oc2ccc(NC(=O)CCC(F)(F)F)cc2C1=O,14,5,-1
C[C@@H]1CCCCO[C@H](CN(C)C)[C@@H](C)CN([C@H](C)CO)C(=O)c2cc(NC(=O)Nc3ccc(C(F)(F)F)cc3)ccc2O1,-2,-6,11
Cc1noc(C)c1NC(=O)NCC[C@@H]1CC[C@H](NC(=O)c2ccc(F)cc2)[C@H](CO)O1,-9,5,-1
